These results are taken from PubChem BioAssay AID1962 (The Scripps Research Institute Molecular Screening Center, 2009).

The whole screen tested about 300,000 compounds, of which about 2,500 (0.83%) were called active. Shown is part of a subset that was picked to be rich in actives. Values without a mark were called inactive.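 The calls were made as follows: active = inhibition above the mean of all tested compounds plus 3 SD, set per screening campaign (cut at about 24% in these data); inactive = the rest.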

The experiment relates to tRNA 2'-phosphotransferase TPT1 (Candida albicans SC5314). Description: tRNA 2'-phosphotransferase blockers, C. albicans – biochemical, fluorescence polarization, primary screen (AID 1962).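 Also: plate controls were DMSO alone for no effect and ferristatin control at 100 nM for full effect.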 The note with it: recombinant caTPT1, FP RNA substrate dephosphorylation; at 5 µM; stronger effect = higher value.
In the case of `Cc1[nH]c(C)c(S(=O)(=O)N2CCN(c3cccc(C(F)(F)F)c3)CC2)c1C(=O)N1CCCCC1`, the inhibition is -0.13%.

For `Cc1ccc(Nc2nnc(SCC(=O)c3cc4ccccc4o3)s2)cc1C`, the inhibition was 9.66%.

With `CC1=C(C(=O)Nc2ccccc2)C(c2ccco2)C(C#N)=C(SCC(N)=O)N1` (centres undefined), the inhibition is -4.83%.

With `CCOC(=O)c1sc(=S)n2c1[nH]c(=O)c1ccc(C(=O)OC)cc12`, the inhibition is -1.57%.

`CCCCCCCCn1c2c(c(=N)c3c1CCC3)CCCC2`: the inhibition is -2.44%.

Regarding `COc1ccc(/C=C2\SC(=S)N(CCC(=O)Nc3cccc(C(=O)O)c3)C2=O)cc1OC`, the inhibition was 1.59%.

For the compound `Cc1cc(/C=C2/SC(=O)N(CC(=O)N3CCCC3)C2=O)c(C)n1C`, the inhibition is -4.95%.

With `C#CCOCCOCCOCCNc1nc(N2CCN(C(=O)Cn3cc(CCCCN)nn3)CC2)nc(N2CCN(C(=O)[C@H](CCCCN)n3cc(CCC(=O)O)nn3)CC2)n1`, the inhibition is -1.83%.

`COc1cccc(C2CC(c3cccs3)=NN2C(=O)CSC2=NCCS2)c1OC` (centres undefined): the inhibition was -2.93%.

Consider `Oc1ccc(N=Cc2sc3ccccc3c2Cl)cc1`, for which the inhibition is -0.62%.

Regarding `CC[C@H]1CN2CCc3cc(OC)c(OC)cc3[C@@H]2C[C@@H]1C[C@H]1NCCc2cc(OC)c(OC)cc21`, the inhibition was 3.04%.

On to `O=C(Nc1cc(-c2ccccc2)nn1-c1ccccc1F)c1ccc([N+](=O)[O-])cc1`, for which the inhibition was 1.59%.

In the case of `COc1ccc(Br)cc1/C=N/n1c(C)nnc1C`, the inhibition was -0.28%.

As for `CCc1ccc(C(CNc2nc(C(F)(F)F)nc3ccccc23)N(C)C)cc1` (centres undefined), the inhibition is -2.4%.

For `CN(C)C1=NC[C@H](Cc2ccccc2)N1CCc1ccc(F)cc1`, the inhibition is -4.71%.

Turning to `Cc1cc(/C=N/NC(=O)c2cccnc2)c(C)n1CC(C)C`, the inhibition is -3.6%.

For `COc1ccccc1C1CC(=O)n2c(nc(-c3ccccc3)c2-c2ccccc2)S1` (centres undefined), the inhibition is -2.44%.

`CCOC(=O)/C(C#N)=C/c1ccc(N2CCCCC2)cc1`: the inhibition is 116% (active).

`CCOc1cc(-c2noc(CCCC(=O)NC3CCCCC3)n2)ccc1OC`: the inhibition is 3.27%.

Consider `CC1CCN(C(=O)c2ccc3c(=O)n4c(nc3c2)CCCCC4)CC1`, for which the inhibition was -0.96%.

As for `O=C(CSc1nnc(Nc2ccccc2)s1)Nc1cccnc1Cl`, the inhibition is -0.7%.

Turning to `CCCCNc1ccc(C(=O)Nc2cccc(C)n2)cc1[N+](=O)[O-]`, the inhibition was 3.18%.

As for `O=[N+]([O-])c1cccc(/C=N/Nc2ncc(Br)cn2)c1`, the inhibition is 0.84%.

Regarding `COCCCNC(=O)Cn1c(=O)n(Cc2ccccc2Cl)c(=O)c2cc(OC)c(OC)cc21`, the inhibition was 1.46%.

Take `Cc1c(CC(=O)N2CCN(C(=O)C3COc4ccccc4O3)CC2)c(=O)oc2c(O)c(O)ccc12` (centres undefined): the inhibition was 51% (active).

For `Cc1cccc(C2=N/C(=C/c3cccs3)C(=O)O2)c1`, the inhibition is -1.73%.

With `CN1C(=O)/C(=C\c2ccc(-c3ccccc3)o2)SC1=S`, the inhibition was 47% (active).

For `O=C(NCc1ccccc1)C(=O)NCC1OCCN1S(=O)(=O)c1ccc(Br)cc1` (centres undefined), the inhibition was -2.5%.

With `Cc1sc2nc(COC(=O)C(NC(=O)c3ccc(Cl)cc3Cl)C(C)C)[nH]c(=O)c2c1C` (centres undefined), the inhibition was 33.1% (active).

On to `CCC(=C/c1sc2ccc3ccccc3c2[n+]1C)/C=C1\Sc2ccc3ccccc3c2N1C`, for which the inhibition was 92% (active).

Take `Cc1ccc(Nc2nc(Cl)c(C=O)s2)cc1`: the inhibition was 54.2% (active).

For `CN1C(=O)/C(=C/C=C2\SCCN2C)OC1=S`, the inhibition was 124% (active).

For `CNC(=S)NNC(=O)c1oc2nc(-c3ccccc3)cc(-c3ccco3)c2c1N`, the inhibition is 5.89%.

As for `NC1=NC(=O)C(Cc2cccc(Cl)c2)S1` (centres undefined), the inhibition is -2.15%.

For the compound `CCOC(=O)[C@H]1[C@H]2COc3ccc(OC)cc3[C@@H]2N2C(=O)c3ccc(F)cc3NC(=O)[C@@]12C`, the inhibition is 0.85%.

In the case of `COc1ccc(/C=C2\SC(=S)N(CCC(=O)Nc3ccccn3)C2=O)cc1OC`, the inhibition is 1.07%.

As to `COc1cc(N=Cc2c(O)[nH]c3ccccc23)cc(OC)c1OC`, the inhibition is -0.99%.

Take `N#CC(C#N)=CN=c1ccn(Cc2ccc(Cl)cc2Cl)cc1`: the inhibition is 0.38%.

In the case of `CCCOc1ccc(Cn2c(O)cc(=O)[nH]c2=O)cc1`, the inhibition is 48.6% (active).

For the compound `Cc1ccc(C)c2[nH]c(=O)c(CCNC(=O)c3cccs3)cc12`, the inhibition was -3.33%.

Regarding `Cc1cccc2cc3c(N)c(C(=O)N4CCCc5ccccc54)sc3nc12`, the inhibition was 45.2% (active).

As for `CCOc1cc(/C=C(\C#N)c2nc(-c3cccs3)c(NC(C)=O)s2)ccc1O`, the inhibition is 111% (active).

With `O=C(Nc1ccc(S(=O)(=O)Nc2nccs2)cc1)c1cc(=O)[nH]c2ccccc12`, the inhibition is 11.7%.

For the compound `COc1ccc(N2CC(C)Cn3c2nc2c3c(=O)n(Cc3ccccc3F)c(=O)n2C)c(OC)c1` (centres undefined), the inhibition is 1.36%.

Take `Cc1ccc2c(c1)N(CC(=O)N1CCOCC1)C(=O)CO2`: the inhibition is 1.05%.

`C=CCn1c(SCc2cccc(F)c2)nc2cc(C(=O)N3CCC(C(N)=O)CC3)ccc2c1=O`: the inhibition is -3.32%.

Consider `COc1ccc(CNC(=O)CCN2C(=O)c3ccccc3C2=O)cc1`, for which the inhibition was -3.69%.

`CCC(=O)N1c2ccc(S(=O)(=O)NCc3ccco3)cc2CC1C` (centres undefined): the inhibition was -4.88%.

Regarding `CC(=O)c1cnc(SCC(=O)O)nc1C`, the inhibition is -5.63%.

With `Cc1nn(C(C)CC(=O)O)c(C)c1C` (centres undefined), the inhibition was 0.87%.

In the case of `CC(=O)Oc1ccc(N(C(C)=O)S(=O)(=O)c2ccc3ccccc3c2)cc1Br`, the inhibition was -2.05%.

Regarding `Cc1cc(C)c(/C=C2\C(=O)Nc3ccccc32)[nH]1`, the inhibition is 101% (active).

For the compound `O=C(c1c(F)cccc1Cl)N1CCN(c2ccccn2)CC1`, the inhibition was 0.41%.

As for `O=C(CNc1ccc(F)cc1F)NC(=O)NCc1ccco1`, the inhibition is -0.97%.

With `CC(NC(=S)Nc1ccccc1)C(c1cccs1)N1CCOCC1` (centres undefined), the inhibition was -0.68%.

On to `COc1ccc(N=C(C)c2sc3ccccc3c2O)cc1`, for which the inhibition was 63.5% (active).

Turning to `CCC1C/C(=C/c2cccs2)C(=O)/C(=C/c2cccs2)C1` (centres undefined), the inhibition is 14.5%.

On to `Cc1ccc(CSCC(=O)N(C)CC(=O)Nc2cccc(F)c2)cc1`, for which the inhibition is 1.31%.

As for `CC(C)NC(=O)c1ccc(Cl)cc1Cl`, the inhibition is -0.44%.

For `CCn1c(CC(=O)Nc2ccc(C)cc2)nnc1SCC(=O)Nc1nc(C)cs1`, the inhibition is 2.53%.

For `CCN(CC)c1ccc2cc(C(N)=O)/c(=N\NC(=O)c3ccncc3)oc2c1`, the inhibition was 133% (active).

As to `CCOC(=O)c1cc(NC(=O)c2ccc(Cl)cc2)c(=O)oc1-c1ccccc1`, the inhibition was -4.37%.

Take `CCc1nn(CCCC(=O)NC(C)c2ccccc2)c(=O)c2cc3occc3n12` (centres undefined): the inhibition was -2.3%.

On to `CCOC(=O)c1c(CC(C)C)csc1/N=C/C1=C(O)CCCC1=O`, for which the inhibition was 98.3% (active).

`CCOc1ccc(-n2cnnn2)cc1S(=O)(=O)N1CCC(C)CC1C` (centres undefined): the inhibition is 3.77%.

Take `CCc1ccnc(NS(=O)(=O)c2ccc3c(c2)OCCO3)c1`: the inhibition is -1.71%.

With `CCCCNC(=O)Nc1c(C)cc(SC#N)cc1C`, the inhibition was -6.37%.

For `Cc1cc(NC(=O)CCS(=O)(=O)c2ccc(F)cc2)no1`, the inhibition is -4.5%.

As for `CN1CCN(Cc2c(O)ccc3c2oc(=O)c2ccccc23)CC1`, the inhibition is -1.97%.

`O=S(=O)(c1cccc(-c2nnc(SC(F)F)n2-c2ccccc2)c1)N1CCCCC1`: the inhibition is -5.49%.

As to `CN=c1scc(-c2cc(OC)ccc2OC)n1/N=C/c1c(C)[nH]c2ccccc12`, the inhibition is 62.6% (active).

In the case of `COC(=O)Cn1cnc2scc(-c3ccc(C)c(C)c3)c2c1=O`, the inhibition is 1.3%.

For `CCOC(=O)c1sc(/N=C/C2=C(O)CC(C)(C)CC2=O)c(C(=O)OCC)c1C`, the inhibition was -1.8%.

For `CCCCCCc1cc2cc(-c3nnc(-c4ccccc4)o3)c(=O)oc2cc1O`, the inhibition was 133% (active).

On to `CC[n+]1cc(C)ccc1/C=C/c1ccc(N(C)C)cc1`, for which the inhibition is 29.6% (active).

For `Cn1cc(CN2CCCCC2c2ccccn2)c(-c2ccc3c(c2)OCCO3)n1` (centres undefined), the inhibition is -1.42%.

On to `Cc1c(C(=O)OC(C)C)sc(NC(=O)c2cccnc2)c1C#N`, for which the inhibition was 31.6% (active).

As to `Cc1c(C(=O)N2CCCc3ccccc32)sc2nc(-c3ccccc3)cn12`, the inhibition was -1.15%.

With `CCOC(=O)c1c(NC(=S)Nc2ccccc2)sc2c1CCN(C)C2`, the inhibition is 53.5% (active).

In the case of `COc1ccccc1-c1sc2ccccc2c1-c1ccc(C(C)=O)cc1`, the inhibition is -1.61%.

For `COc1ccc(CC2c3cc(OC)c(OC)cc3CC[N+]2(C)CCC(=O)OCCCCCOC(=O)CC[N+]2(C)CCc3cc(OC)c(OC)cc3C2Cc2ccc(OC)c(OC)c2)cc1OC` (centres undefined), the inhibition was 0%.

With `CC(C)CCN1NC2(CCC(C)CC2)NC1=S` (centres undefined), the inhibition is 2.43%.

Take `O=C1NCC(=O)N(Cc2ccccc2)/C1=C/c1ccccc1`: the inhibition is 1.04%.

`CCOC(=O)/C(C#N)=C/c1ccc(OCC(=O)Nc2ccccc2)c(OC)c1`: the inhibition was -2.78%.

As for `O=C(/C=C/c1ccc(N2CCOCC2)cc1)c1ccccc1`, the inhibition was 84.1% (active).

For `CCCCn1c(=O)c(C(C)=O)c(O)c2ccccc21`, the inhibition was 3.63%.

`COc1ccc(OCCCn2cccc2/C=C2/C(=N)N3OC(C)=CC3=NC2=O)cc1`: the inhibition is 0.42%.

On to `COc1ccc(C2=NN(C(=O)c3cccnc3)C(c3ccccc3)C2)cc1` (centres undefined), for which the inhibition was 3.29%.

As for `Cc1nn(-c2ccccc2)c(C)c1NC(=O)COc1ccc(Cl)cc1Cl`, the inhibition was -4.09%.
